We go through nine compounds from ChEMBL document CHEMBL3988442, “University of Dundee, Small-Polar-MMV Screening Library” (2021).

Each structure is given as a SMILES string. For part of these data: Results with a measured potency or affinity are listed apart.

Common to all, as to set-up: scale not given: direction of the effect not stated beside the values
For assay [1], the target named is Protein translocase subunit SecA (Escherichia coli (strain K12)) (UniProt P10408). The assay is described as follows: Assay to Identify E. coli SecA ATPase Inhibitors. The format is functional. To be noted: 30 µM.
Sequence of Protein translocase subunit SecA (Escherichia coli (strain K12)) (P10408 whole entry): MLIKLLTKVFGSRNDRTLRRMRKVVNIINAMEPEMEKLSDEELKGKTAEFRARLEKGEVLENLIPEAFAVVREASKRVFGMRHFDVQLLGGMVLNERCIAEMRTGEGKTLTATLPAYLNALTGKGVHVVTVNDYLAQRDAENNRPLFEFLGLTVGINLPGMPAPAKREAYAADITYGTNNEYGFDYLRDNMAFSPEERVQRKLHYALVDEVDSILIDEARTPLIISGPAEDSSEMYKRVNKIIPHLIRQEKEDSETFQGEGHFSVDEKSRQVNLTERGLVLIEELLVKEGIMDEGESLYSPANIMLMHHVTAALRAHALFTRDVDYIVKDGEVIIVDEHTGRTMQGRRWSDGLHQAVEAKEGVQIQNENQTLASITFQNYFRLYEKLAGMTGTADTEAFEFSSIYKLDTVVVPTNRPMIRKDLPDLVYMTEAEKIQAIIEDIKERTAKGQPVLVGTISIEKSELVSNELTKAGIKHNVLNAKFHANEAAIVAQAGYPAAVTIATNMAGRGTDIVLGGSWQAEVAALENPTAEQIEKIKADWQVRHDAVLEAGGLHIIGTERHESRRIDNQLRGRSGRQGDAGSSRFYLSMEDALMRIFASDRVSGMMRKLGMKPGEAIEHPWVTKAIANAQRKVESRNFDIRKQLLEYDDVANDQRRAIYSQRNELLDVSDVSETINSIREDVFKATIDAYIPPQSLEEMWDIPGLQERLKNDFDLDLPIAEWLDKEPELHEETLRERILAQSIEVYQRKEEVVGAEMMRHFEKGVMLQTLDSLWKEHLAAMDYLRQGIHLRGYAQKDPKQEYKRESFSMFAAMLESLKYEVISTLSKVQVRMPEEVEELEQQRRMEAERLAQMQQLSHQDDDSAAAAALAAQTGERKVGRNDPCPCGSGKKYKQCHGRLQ
Assay [2] deals with T1, Ubiquitin-activating enzyme e1, putative (Leishmania donovani (strain BPK282A1)) (UniProt E9BSI1).
T1 sequence (whole entry): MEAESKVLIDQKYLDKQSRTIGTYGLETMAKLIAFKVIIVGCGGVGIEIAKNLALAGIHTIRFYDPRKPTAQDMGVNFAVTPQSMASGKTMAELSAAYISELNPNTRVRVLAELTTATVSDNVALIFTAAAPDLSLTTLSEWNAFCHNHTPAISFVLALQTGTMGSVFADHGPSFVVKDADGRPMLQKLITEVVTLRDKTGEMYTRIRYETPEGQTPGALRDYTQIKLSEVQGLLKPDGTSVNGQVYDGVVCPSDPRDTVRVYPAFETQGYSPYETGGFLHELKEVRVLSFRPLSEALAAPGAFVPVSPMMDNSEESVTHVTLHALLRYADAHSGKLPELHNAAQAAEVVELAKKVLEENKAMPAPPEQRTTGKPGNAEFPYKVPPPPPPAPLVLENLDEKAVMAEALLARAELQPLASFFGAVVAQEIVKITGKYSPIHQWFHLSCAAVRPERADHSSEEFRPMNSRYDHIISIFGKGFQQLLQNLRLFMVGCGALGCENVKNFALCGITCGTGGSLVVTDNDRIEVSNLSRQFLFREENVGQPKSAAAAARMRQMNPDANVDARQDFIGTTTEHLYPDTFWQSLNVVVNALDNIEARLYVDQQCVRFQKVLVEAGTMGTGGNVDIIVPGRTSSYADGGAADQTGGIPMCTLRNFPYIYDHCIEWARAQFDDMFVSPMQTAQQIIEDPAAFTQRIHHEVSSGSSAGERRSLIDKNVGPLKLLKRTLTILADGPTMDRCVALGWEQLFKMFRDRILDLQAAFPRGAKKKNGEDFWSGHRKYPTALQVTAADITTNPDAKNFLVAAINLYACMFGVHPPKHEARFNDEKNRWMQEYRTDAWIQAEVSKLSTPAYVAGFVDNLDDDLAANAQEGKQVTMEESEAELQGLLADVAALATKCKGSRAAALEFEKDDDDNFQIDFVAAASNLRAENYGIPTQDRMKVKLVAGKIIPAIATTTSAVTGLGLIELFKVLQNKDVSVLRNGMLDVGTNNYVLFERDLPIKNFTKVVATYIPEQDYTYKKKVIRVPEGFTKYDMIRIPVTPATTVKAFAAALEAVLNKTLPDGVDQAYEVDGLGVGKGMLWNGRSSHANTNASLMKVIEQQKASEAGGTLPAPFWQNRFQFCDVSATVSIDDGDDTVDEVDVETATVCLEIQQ
Description: Leishmania donovani Ubiquitin Activating Enzyme (LdE1). To be noted: 30 µM. Type of assay: functional.

Assay [3] has as its target AMP-activated protein kinase, AMPK (Homo sapiens) (UniProt P54646+O43741+P54619+Q9UGJ0+Q9Y478+Q13131+Q9UGI9). The assay is described as follows: AMP-dependent Kinase enzyme assay. An in vitro enzyme assay that detects ADP turnover that is directly proportional to AMPK activity. This uses naive AMPK that is activated during the assay with MK-8722. Type of assay: functional. To be noted: 30 µM.

Assay [4] has as its target Sialic acid-binding Ig-like lectin 9 (Homo sapiens) (UniProt Q9Y336). Description: Hs-Siglec9 ALPHAscreen SOP 20170721. To be noted: 10 µM.
Assay [5] concerns Trypanosoma cruzi. The assay is described as follows: Trypanosoma cruzi phosphomannomutase and mannose-1-phosphate guanylyltransferase assay. Type of assay: functional. The following applies: 10 µM.
Assay [6] deals with T2, Arginase-2, mitochondrial (Homo sapiens) (UniProt P78540).
T2 sequence (whole entry): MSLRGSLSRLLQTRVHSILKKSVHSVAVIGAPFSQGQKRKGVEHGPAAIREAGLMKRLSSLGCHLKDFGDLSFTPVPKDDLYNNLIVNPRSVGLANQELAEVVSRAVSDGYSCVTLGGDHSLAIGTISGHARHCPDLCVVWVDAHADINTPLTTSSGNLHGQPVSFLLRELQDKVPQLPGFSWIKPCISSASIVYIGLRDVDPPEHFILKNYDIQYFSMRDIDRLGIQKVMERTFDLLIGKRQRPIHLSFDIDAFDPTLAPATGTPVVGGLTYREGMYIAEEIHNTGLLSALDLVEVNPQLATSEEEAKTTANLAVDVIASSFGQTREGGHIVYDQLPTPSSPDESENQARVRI
The assay is described as follows: in vitro enzyme assay to detect the production of urea directly proportional to the activity of Arginase II. Further: in the data most compounds retested in dose-response had high values. The format is functional. The following applies: 33.3 µM.

The target in assay [7] is T3, Proteasome subunit beta (Trypanosoma cruzi) (UniProt O96673).
T3 sequence (whole entry): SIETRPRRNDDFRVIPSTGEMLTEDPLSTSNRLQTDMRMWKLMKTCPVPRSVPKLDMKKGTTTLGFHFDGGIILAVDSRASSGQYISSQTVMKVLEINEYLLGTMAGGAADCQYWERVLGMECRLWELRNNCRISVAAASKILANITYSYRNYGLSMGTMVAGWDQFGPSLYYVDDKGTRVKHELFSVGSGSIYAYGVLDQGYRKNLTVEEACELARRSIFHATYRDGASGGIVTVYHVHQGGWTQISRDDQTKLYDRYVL
The assay is described as follows: Trypanosoma cruzi proteasome chymotrypsin-like activity (TcProtChymo) assay. Further: in the data most compounds retested in dose-response had high values. To be noted: 9.37 µM. Type of assay: functional.

The species named for assay [8] is Homo sapiens. Description: To identify inhibition of the IFN signalling (Jak-Stat) pathway via expression of an eGFP reporter gene under the control of an IFN-stimulated response element (ISRE) containing MxA promoter. Type of assay: functional. To be noted: 30 µM.
Assay [9] addresses T4, Tyrosyl-tRNA synthetase, putative (Trypanosoma cruzi (strain CL Brener)) (UniProt Q4DSP6).
T4 sequence (whole entry): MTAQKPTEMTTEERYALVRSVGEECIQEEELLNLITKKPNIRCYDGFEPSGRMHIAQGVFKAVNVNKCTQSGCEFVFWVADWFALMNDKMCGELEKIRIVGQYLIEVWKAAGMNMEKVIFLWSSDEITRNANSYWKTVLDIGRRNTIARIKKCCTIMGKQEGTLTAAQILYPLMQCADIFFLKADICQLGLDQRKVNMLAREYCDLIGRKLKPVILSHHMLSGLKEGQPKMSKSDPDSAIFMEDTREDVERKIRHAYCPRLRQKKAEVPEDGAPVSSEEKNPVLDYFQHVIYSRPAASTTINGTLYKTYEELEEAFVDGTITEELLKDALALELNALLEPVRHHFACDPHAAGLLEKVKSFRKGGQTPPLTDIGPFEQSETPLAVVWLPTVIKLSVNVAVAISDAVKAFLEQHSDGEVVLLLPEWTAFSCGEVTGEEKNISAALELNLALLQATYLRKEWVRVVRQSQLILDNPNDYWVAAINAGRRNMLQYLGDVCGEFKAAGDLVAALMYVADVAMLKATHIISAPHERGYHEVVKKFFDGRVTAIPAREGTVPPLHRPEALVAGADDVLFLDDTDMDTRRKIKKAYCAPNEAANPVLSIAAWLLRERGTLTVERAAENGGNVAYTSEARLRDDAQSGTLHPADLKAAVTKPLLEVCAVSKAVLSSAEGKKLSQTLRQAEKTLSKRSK
The assay is described as follows: Trypanosoma cruzi tyrosyl tRNA synthetase (TcYRS) _High Tyrosine SOP. Further: in the data most compounds retested in dose-response had high values. The format is functional. To be noted: 30 µM.

Assay [10] deals with T4, Tyrosyl-tRNA synthetase, putative (Trypanosoma cruzi (strain CL Brener)). Description: Trypanosoma cruzi tyrosyl tRNA synthetase (TcYRS) SOP. Type of assay: functional. The following applies: 30 µM.
Assay [11] has as its target Chromo domain-containing protein 1 (Saccharomyces cerevisiae (strain ATCC 204508 / S288c) (Baker's yeast)) (UniProt P32657). The assay is described as follows: ScCHD-1 Enzyme Inhibition Assay. Further: in the data most compounds retested in dose-response had high values. The format is functional. To be noted: 30 µM.

Sequence of Chromo domain-containing protein 1 (Saccharomyces cerevisiae (strain ATCC 204508 / S288c) (Baker's yeast)) (P32657 whole entry, the tested form may be a part): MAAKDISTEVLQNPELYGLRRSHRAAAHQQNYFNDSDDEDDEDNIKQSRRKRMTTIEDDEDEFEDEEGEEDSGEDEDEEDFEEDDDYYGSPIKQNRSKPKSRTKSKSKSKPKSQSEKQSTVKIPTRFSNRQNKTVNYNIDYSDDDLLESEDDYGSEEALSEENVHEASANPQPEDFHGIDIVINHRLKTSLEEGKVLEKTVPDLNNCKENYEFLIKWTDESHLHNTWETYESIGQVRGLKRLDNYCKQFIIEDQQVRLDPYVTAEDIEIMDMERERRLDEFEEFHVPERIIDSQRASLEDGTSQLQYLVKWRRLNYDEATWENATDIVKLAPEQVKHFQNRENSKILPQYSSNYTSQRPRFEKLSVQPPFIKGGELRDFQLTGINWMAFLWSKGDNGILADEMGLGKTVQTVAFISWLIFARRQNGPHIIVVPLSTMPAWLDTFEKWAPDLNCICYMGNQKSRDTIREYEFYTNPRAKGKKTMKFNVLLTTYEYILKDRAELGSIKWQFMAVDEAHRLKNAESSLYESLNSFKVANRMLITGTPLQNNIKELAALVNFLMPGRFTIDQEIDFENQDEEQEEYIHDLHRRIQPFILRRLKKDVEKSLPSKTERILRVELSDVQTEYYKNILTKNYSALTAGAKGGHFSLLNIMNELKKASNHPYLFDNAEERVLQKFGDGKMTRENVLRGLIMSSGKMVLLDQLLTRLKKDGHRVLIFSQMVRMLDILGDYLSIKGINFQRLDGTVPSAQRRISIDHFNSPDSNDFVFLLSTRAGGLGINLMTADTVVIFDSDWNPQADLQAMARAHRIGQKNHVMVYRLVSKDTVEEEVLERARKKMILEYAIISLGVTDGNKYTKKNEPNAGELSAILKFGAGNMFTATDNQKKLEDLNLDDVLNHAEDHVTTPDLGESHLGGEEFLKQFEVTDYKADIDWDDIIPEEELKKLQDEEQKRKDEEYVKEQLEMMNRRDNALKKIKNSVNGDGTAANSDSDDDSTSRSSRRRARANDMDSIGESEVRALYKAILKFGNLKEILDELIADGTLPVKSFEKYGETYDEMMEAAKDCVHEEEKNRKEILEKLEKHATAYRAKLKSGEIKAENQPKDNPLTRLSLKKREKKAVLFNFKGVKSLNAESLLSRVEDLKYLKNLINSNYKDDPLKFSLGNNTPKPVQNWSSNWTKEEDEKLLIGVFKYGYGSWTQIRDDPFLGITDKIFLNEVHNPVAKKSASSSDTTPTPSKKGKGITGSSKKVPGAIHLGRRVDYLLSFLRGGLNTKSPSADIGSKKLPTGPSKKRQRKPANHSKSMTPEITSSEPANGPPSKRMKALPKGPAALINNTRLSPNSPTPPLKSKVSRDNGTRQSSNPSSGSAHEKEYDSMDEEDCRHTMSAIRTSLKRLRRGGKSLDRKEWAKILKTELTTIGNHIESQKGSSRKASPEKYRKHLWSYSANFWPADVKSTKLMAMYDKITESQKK
Sequence of Sialic acid-binding Ig-like lectin 9 (Homo sapiens) (Q9Y336 whole entry): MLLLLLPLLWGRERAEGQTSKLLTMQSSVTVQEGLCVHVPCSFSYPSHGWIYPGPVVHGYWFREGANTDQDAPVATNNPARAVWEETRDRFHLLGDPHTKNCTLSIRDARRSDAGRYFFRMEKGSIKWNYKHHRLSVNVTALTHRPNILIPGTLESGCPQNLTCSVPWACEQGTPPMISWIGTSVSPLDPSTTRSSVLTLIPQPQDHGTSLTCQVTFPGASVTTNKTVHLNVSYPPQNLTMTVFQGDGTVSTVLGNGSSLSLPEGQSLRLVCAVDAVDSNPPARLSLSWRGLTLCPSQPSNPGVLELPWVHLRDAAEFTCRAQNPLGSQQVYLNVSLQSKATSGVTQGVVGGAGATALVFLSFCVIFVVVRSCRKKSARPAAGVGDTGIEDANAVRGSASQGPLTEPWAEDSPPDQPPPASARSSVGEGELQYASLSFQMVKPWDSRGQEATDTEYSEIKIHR

Take `CCn1c(=O)nc2n1C(=O)N(c1cccc(Cl)c1)C2`: the Percent Effect in assay [1] was -5.8%; in assay [2] it was 6.67%; in assay [3] it was -1.98%; in assay [4] it was -4.32%; in assay [5], -0.786%; in assay [6], 2.29%. The Percent Effect was 13.7% in [7]; -10.2% in assay [8]; 8.47% in assay [9]; 15.4% in assay [10]; -7.77% in [11].
Take `O=C1N(Cc2ccccc2F)CCCC12CCN(C1CCSCC1)C2` (centres undefined): the Percent Effect was -1.79% in assay [1]; -8% in assay [2]; -0.682% in assay [3]; 0.979% in assay [4]; -1.46% in assay [5]; 3.65% in assay [6]. Also, the Percent Effect in [7] was 8.37%; in assay [8] it was -10.4%; in [9], 8.2%; in [10], 8.64%; in assay [11], 0.67%.
Take `N#Cc1ccc(F)c(CN2CCCC2Cn2cccn2)c1` (centres undefined): the Percent Effect in [1] is -4.03%; in assay [2] it was -8.11%; in assay [3], -4.51%; in assay [4], 13.8%; in [5] it was 1.39%; in assay [6], -0.554%. Also, the Percent Effect is -0.359% in assay [7]; 4.22% in [8]; 4.95% in assay [9]; 1.22% in [10]; 4.66% in assay [11].
Regarding `COCCOc1ccc(NC(=O)N2CCCC2c2cc(C)no2)cn1` (centres undefined), the Percent Effect in assay [1] is -4.97%; in [2], 0%; in assay [3], 0.449%; in assay [4] it was 5.01%; in assay [5], -0.686%; in [6] it was -1.05%. Also, the Percent Effect is 5.74% in [7]; 9.34% in assay [8]; 5.71% in assay [9]; 2.35% in [10]; -14.1% in [11].
As to `CS(=O)(=O)N1CCCN(C(=O)c2ccc(Cn3ccccc3=O)o2)CC1`, the Percent Effect in assay [1] is 0.345%; in [2], 10.8%; in assay [3] it was -1.54%; in assay [4], -9.12%; in assay [5], -8.45%; in assay [6] it was 2.77%. Moreover, the Percent Effect in [7] was 5.03%; in assay [8], 12.3%; in assay [9], 6.93%; in [10], 15.8%; in assay [11], -7.1%.
On to `COc1ccc(C2CCCN2C(=O)CCNc2ncccn2)cc1` (centres undefined), for which the Percent Effect was -2.77% in assay [1]; 0% in assay [2]; -2.54% in assay [3]; 0.524% in [4]; -1.57% in [5]; 5% in assay [6]. Besides, the Percent Effect in assay [7] was 7.1%; in assay [8], 1.66%; in assay [9], 1.07%; in assay [10], -5%; in assay [11] it was -1.55%.
Take `COc1cccc(COCC(=O)N2CCCC(c3nncn3C)C2)c1` (centres undefined): the Percent Effect in assay [1] is -4.98%; in assay [2] it was 13.5%; in assay [3] it was -6.54%; in assay [4] it was 18.4%; in [5], 3.11%; in assay [6], -6.81%. The Percent Effect in assay [7] was 0.721%; in assay [8], 13.5%; in assay [9], 4.43%; in assay [10] it was 16.1%; in assay [11] it was -11.8%.
Turning to `CCC(=O)Nc1nnc(CCOc2cccc(OC)c2)s1`, the Percent Effect in assay [1] was -4.51%; in assay [2], -6.67%; in [3], 42.3%; in [4], 1.2%; in assay [5] it was -3.54%; in assay [6] it was -4.4%. For the same compound, the Percent Effect was 9.43% in [7]; 7.09% in assay [8]; 0% in [9]; -7.69% in assay [10]; -2% in assay [11].
For `Cc1nc(C(C)C)sc1C(=O)NS(=O)(=O)c1ccc(C#N)cc1`, the Percent Effect in assay [1] was -1.22%; in assay [2], 8.11%; in [3] it was -3.43%; in [4], 18.3%; in [5], 5.99%; in assay [6], 9.52%. The Percent Effect in [7] was 11.9%; in [8], -9.57%; in assay [9], 4.76%; in assay [10], 9.76%; in assay [11] it was -5.85%.
